A short description of test [1]: NCI Yeast Anticancer Drug Screen. Data for the rad50 strain (AID 155).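 Further: 0% = growth of vehicle-only cultures of the same strain.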 As to conditions: S. cerevisiae rad50 strain growth inhibition, hits give high values. In outline: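 Vehicle-treated cultures provide the reference for the growth inhibition reported for compound-exposed, repair-deficient yeast.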
Test [2] in a line: NCI Yeast Anticancer Drug Screen. Data for the mec2-1 strain (AID 157). As to conditions: S. cerevisiae mec2-1 strain, hits give high values. An outline of the steps:
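Strain: mec2-1 (DNA repair/cell cycle alteration). Compound exposure, then growth measured; inhibition expressed relative to vehicle.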

Test [3] in a line: NCI Yeast Anticancer Drug Screen. Data for the sgs1 mgt1 strain (AID 161).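 Further: 0% = growth of cultures given vehicle only.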 The following applies: S. cerevisiae sgs1 mgt1 strain, hits give high values. In outline:
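Genetically altered yeast, compound exposure, growth inhibition relative to vehicle.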

Test [4] can be described thus: NCI Yeast Anticancer Drug Screen. Data for the cln2 rad14 strain (AID 165).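 Further: 0% = growth equal to vehicle treated cultures.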 As to conditions: S. cerevisiae cln2 rad14 strain, hits give high values. In outline: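 Compounds are applied to the cln2 rad14 yeast strain, and growth is then compared with that of vehicle-treated cultures to give inhibition.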
Test [5] is described as follows: NCI Yeast Anticancer Drug Screen. Data for the bub3 strain (AID 167). As to conditions: S. cerevisiae bub3 mutant strain, hits give high values. In outline: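 Mutant yeast screening strain plus compound; vehicle-treated cultures serve as the 0% inhibition reference.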
The nature of test [6]: NCI Yeast Anticancer Drug Screen. Data for the mlh1 rad18 strain (AID 175). The following applies: S. cerevisiae mlh1 rad18 strain growth inhibition, hits give high values. In outline:
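Read-out is yeast growth inhibition, calculated against vehicle-only controls. The compound was applied to a strain engineered with DNA damage repair alterations.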

[7] abbreviates: at 5.0 µM (retest, dose inferred, filed as 0.5).
[8] abbreviates: at 50.0 µM (retest, dose inferred, filed as 5.0).

About 79,000 compounds went through this panel and 15% of them were active in at least one assay; those are over-represented in the sample as a whole. A number with no mark means an inactive call. Activity calls are given as the source filed them. No stated cut-off is given here; in the data, active means growth inhibition above about 70%; inactive means the rest.

Regarding `CNC(=O)c1ccc(OC)cc1C1(O)c2ccccc2CCc2ccccc21`, the growth inhibition in test [1] (setting [7]) was 40%; in test [1] (setting [8]), 64%; in test [1] (at 50.0 µM), 58.6%; in test [2] (setting [7]) it was 34%; in test [2] (setting [8]) it was 49%; in test [2] (at 50.0 µM) it was 45%. The growth inhibition in test [3] (setting [7]) is 36%; in test [3] (setting [8]), 78% (active); in test [3] (at 50.0 µM), 80.5% (active); in test [4] (setting [7]) it was 27%; in test [4] (setting [8]), 49%; in test [4] (at 50.0 µM) it was 46.4%. The growth inhibition in test [5] (setting [7]) was 37%; in test [5] (setting [8]) it was 87% (active); in test [5] (at 50.0 µM), 58.8%; in test [6] (setting [7]), 46%; in test [6] (setting [8]), 76% (active); in test [6] (at 50.0 µM), 58.8%.

As to `CN(C)N=Nc1ccc(Cl)c2ncccc12`, the growth inhibition in test [1] (setting [7]) is 3%; in test [1] (setting [8]), -2%; in test [1] (at 50.0 µM), 0.2%; in test [2] (setting [7]), -2%; in test [2] (setting [8]), -2%; in test [2] (at 50.0 µM), 2.1%. Besides, the growth inhibition is 0% in test [3] (setting [7]); 2% in test [3] (setting [8]); -2.45% in test [3] (at 50.0 µM); -2% in test [4] (setting [7]); -5% in test [4] (setting [8]); 64.2% in test [4] (at 50.0 µM). Besides, the growth inhibition was -2% in test [5] (setting [7]); 1% in test [5] (setting [8]); -4.15% in test [5] (at 50.0 µM); -2% in test [6] (setting [7]); 7% in test [6] (setting [8]); 6.75% in test [6] (at 50.0 µM).

As for `O=C(O)/C(Cl)=C(\Cl)C(=O)Nc1cccc(C(F)(F)F)c1`, the growth inhibition is 65% in test [1] (setting [7]); 99% (active) in test [1] (setting [8]); 99.5% (active) in test [1] (at 50.0 µM); 56% in test [2] (setting [7]); 100% (active) in test [2] (setting [8]); 99.7% (active) in test [2] (at 50.0 µM). The growth inhibition is 68% in test [3] (setting [7]); 100% (active) in test [3] (setting [8]); 99.7% (active) in test [3] (at 50.0 µM); 43% in test [4] (setting [7]); 99% (active) in test [4] (setting [8]); 99.3% (active) in test [4] (at 50.0 µM). The growth inhibition in test [5] (setting [7]) was 88% (active); in test [5] (setting [8]), 99% (active); in test [5] (at 50.0 µM) it was 99.6% (active); in test [6] (setting [7]), 49%; in test [6] (setting [8]) it was 99% (active); in test [6] (at 50.0 µM), 99.5% (active).

Turning to `COc1ccc(/C=N/Nc2ccccc2)cc1`, the growth inhibition in test [1] (setting [7]) was 7%; in test [1] (setting [8]), 97% (active); in test [1] (at 50.0 µM), 98.5% (active); in test [2] (setting [7]) it was -12%; in test [2] (setting [8]), 85% (active); in test [2] (at 50.0 µM), 99% (active). Moreover, the growth inhibition in test [3] (setting [7]) is -6%; in test [3] (setting [8]) it was 97% (active); in test [3] (at 50.0 µM), 98.9% (active); in test [4] (setting [7]), -9%; in test [4] (setting [8]), 93% (active); in test [4] (at 50.0 µM), 98.7% (active). Further, the growth inhibition in test [5] (setting [7]) was -17%; in test [5] (setting [8]) it was 97% (active); in test [5] (at 50.0 µM), 99% (active); in test [6] (setting [7]), 8%; in test [6] (setting [8]), 96% (active); in test [6] (at 50.0 µM), 98.4% (active).

As to `O=C(O)C1C(C(=O)O)C23CC2(C(=O)O)C2(C(=O)O)CCC3=C3CCCC312` (configuration not stated), the growth inhibition in test [1] (setting [7]) is 3%; in test [1] (setting [8]), 100% (active); in test [1] (at 50.0 µM), 51.3%; in test [2] (setting [7]), -1%; in test [2] (setting [8]), 99% (active); in test [2] (at 50.0 µM), 55%. The growth inhibition in test [3] (setting [7]) is -7%; in test [3] (setting [8]) it was 100% (active); in test [3] (at 50.0 µM), 47.8%; in test [4] (setting [7]) it was -21%; in test [4] (setting [8]) it was 99% (active); in test [4] (at 50.0 µM), 19.4%. Moreover, the growth inhibition in test [5] (setting [7]) is 5%; in test [5] (setting [8]) it was 99% (active); in test [5] (at 50.0 µM) it was 85.3% (active); in test [6] (setting [7]), -3%; in test [6] (setting [8]), 100% (active); in test [6] (at 50.0 µM), 67.8%.

As for `CC1=NN(c2nc(N)nc(C(C)Sc3cc(Cl)c(C)cc3S(N)(=O)=O)n2)C(C)(C)C1` (configuration not stated), the growth inhibition in test [1] (setting [7]) is 4%; in test [1] (setting [8]) it was 18%; in test [1] (at 50.0 µM), -51%; in test [2] (setting [7]), -1%; in test [2] (setting [8]), -24%; in test [2] (at 50.0 µM), -25.8%. Further, the growth inhibition in test [3] (setting [7]) was 8%; in test [3] (setting [8]) it was 1%; in test [3] (at 50.0 µM), -10.6%; in test [4] (setting [7]) it was 29%; in test [4] (setting [8]) it was -6%; in test [4] (at 50.0 µM), 40.9%. The growth inhibition in test [5] (setting [7]) was 41%; in test [5] (setting [8]), 26%; in test [5] (at 50.0 µM) it was -17.1%; in test [6] (setting [7]), -6%; in test [6] (setting [8]) it was 0%; in test [6] (at 50.0 µM), 2.9%.

On to `COc1cc(C2c3cc4c(cc3[C@@H](Nc3ccc5c(c3)OCCO5)C3COC(=O)[C@H]23)OCO4)cc(OC)c1O` (some centres not stated), for which the growth inhibition in test [1] (setting [7]) is 96% (active); in test [1] (setting [8]), 93% (active); in test [1] (at 50.0 µM) it was 85.2% (active); in test [2] (setting [7]), 97% (active); in test [2] (setting [8]) it was 94% (active); in test [2] (at 50.0 µM), 91.2% (active). For the same compound, the growth inhibition in test [3] (setting [7]) was 99% (active); in test [3] (setting [8]), 99% (active); in test [3] (at 50.0 µM) it was 87.3% (active); in test [4] (setting [7]), 98% (active); in test [4] (setting [8]), 99% (active); in test [4] (at 50.0 µM), 85.8% (active). In addition, the growth inhibition in test [5] (setting [7]) was 98% (active); in test [5] (setting [8]), 99% (active); in test [5] (at 50.0 µM), 87.2% (active); in test [6] (setting [7]), 95% (active); in test [6] (setting [8]) it was 90% (active); in test [6] (at 50.0 µM) it was 88.8% (active).

As for `c1cc(NC2CCCCC2)ccc1CN1CCOCC1`, the growth inhibition in test [1] (setting [7]) was 57%; in test [1] (setting [8]) it was 90% (active); in test [1] (at 50.0 µM) it was 55.3%; in test [2] (setting [7]), 51%; in test [2] (setting [8]), 73% (active); in test [2] (at 50.0 µM), 70.5% (active). Also, the growth inhibition was 80% (active) in test [3] (setting [7]); 88% (active) in test [3] (setting [8]); 70% in test [3] (at 50.0 µM); 72% (active) in test [4] (setting [7]); 87% (active) in test [4] (setting [8]); 63.8% in test [4] (at 50.0 µM). For the same compound, the growth inhibition is 80% (active) in test [5] (setting [7]); 78% (active) in test [5] (setting [8]); 68.2% in test [5] (at 50.0 µM); 56% in test [6] (setting [7]); 82% (active) in test [6] (setting [8]); 79% (active) in test [6] (at 50.0 µM).

`O=C1CC(c2ccccc2)C(=O)N2C(=O)CC(c3ccccc3)C(=O)N12` (configuration not stated): the growth inhibition was 1% in test [1] (setting [7]); 28% in test [1] (setting [8]); 42.2% in test [1] (at 50.0 µM); 2% in test [2] (setting [7]); 3% in test [2] (setting [8]); 7.6% in test [2] (at 50.0 µM). The growth inhibition is -5% in test [3] (setting [7]); 8% in test [3] (setting [8]); 1.35% in test [3] (at 50.0 µM); -5% in test [4] (setting [7]); -9% in test [4] (setting [8]); -27.1% in test [4] (at 50.0 µM). The growth inhibition in test [5] (setting [7]) was 0%; in test [5] (setting [8]), 28%; in test [5] (at 50.0 µM), 71.5% (active); in test [6] (setting [7]), 2%; in test [6] (setting [8]), -7%; in test [6] (at 50.0 µM), 45.8%.

For the origin of these results see PubChem BioAssay (NCI).
